From the supplement of paper PMC10849652
About 7,900 targets were measured; listed, in parts, are those with a hit and a random draw of the rest. About 0.6% of all pairs of compound and target were hits. A number with no mark means an inactive call.

How the values were obtained:
Experiment in all cases: log2 fold change, soluble protein after heating vs DMSO (PISA); higher = thermal stabilisation; K562 cells, 10 uM, 30 min; active = over 0.2 and 3.5 SD of the protein, either way, in both replicates (recomputed)
[1] = compound: COC1=CC=C(C=C1)CN2C=CC3=C2C=C(C=C3)C(=O)NO
In short: (§1)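 Aliquots of K562 cells (2×10^6 cells/mL) treated with 10 μM compound for 30 min were heated for 3 min over 48°C-58°C. After pooling and extraction in PBS with 0.5% NP-40 at 4°C, soluble protein from a 21,000xg, 90 min spin was quantified by TMTpro 16plex LC-MS/MS with channel sums equalised. Thermal stability is expressed against control samples, from duplicates, as a log2 fold change.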

[2] = compound: CON(C)C(=O)N1N=C(c2cc(F)ccc2F)S[C@@]1(CCCN)c1ccccc1 [filanesib]
In short: as §1

[3] = compound: CO[C@H]1C[C@@H]2CC[C@@H](C)[C@@](O)(O2)C(=O)C(=O)N2CCCC[C@H]2C(=O)O[C@H]([C@H](C)C[C@@H]2CC[C@H](n3cnnn3)[C@H](OC)C2)CC(=O)[C@H](C)/C=C(\C)[C@@H](O)[C@@H](OC)C(=O)[C@H](C)C[C@H](C)/C=C/C=C/C=C/1C [zotarolimus]
In short: as §1

[4] = compound: COc1cc(C(=O)O)ccc1NC(=O)[C@@H]1N[C@@H](CC(C)(C)C)[C@](C#N)(c2ccc(Cl)cc2F)[C@H]1c1cccc(Cl)c1F [idasanutlin]
In short: as §1

[5] = compound: COc1cc(Nc2ncc3c(n2)-c2ccc(Cl)cc2C(c2c(F)cccc2OC)=NC3)ccc1C(=O)O [alisertib]
In short: as §1

[6] = compound: COc1cc2nc(-c3cc(F)ccc3O)nc(N[C@@H]3CNC[C@H]3C(C)(C)O)c2cc1OC
In short: as §1

[7] = compound: COc1cc2ncnc(Nc3ccc(F)c(Cl)c3)c2cc1OCCCN1CCOCC1 [gefitinib]
In short: as §1

[8] = compound: COc1cccc2cc(-c3nc([C@H]4CC[C@H](C(=O)O)CC4)n4ncnc(N)c34)[nH]c12
In short: as §1

[9] = compound: CS(=O)(=O)CCNCc1ccc(-c2ccc3ncnc(Nc4ccc(OCc5cccc(F)c5)c(Cl)c4)c3c2)o1 [lapatinib]
In short: as §1

[10] = compound: CS(=O)(=O)N1CCN(Cc2cc3nc(-c4cccc5[nH]ncc45)nc(N4CCOCC4)c3s2)CC1 [pictilisib]
In short: as §1

[11] = compound: CS(=O)(=O)c1ccc(-c2cnc(N)c(C(=O)Nc3ccccc3)n2)cc1
In short: as §1

[12] = compound: C[C@@H](Oc1cc(-c2cnn(C3CCNCC3)c2)cnc1N)c1c(Cl)ccc(F)c1Cl [crizotinib]
In short: as §1

[13] = compound: C[C@@H]1COCCN1C2=NC(=NC(=C2)C3(CC3)S(=O)(=O)C)C4=C5C=CNC5=CC=C4
In short: as §1

[14] = compound: C[C@H](C1=CC=C(C=C1)C(=O)NC2=C3C=CNC3=NC=C2)N
In short: as §1

[15] = compound: C[C@H](Nc1ncnc2nc[nH]c12)c1cc2cccc(Cl)c2c(=O)n1-c1ccccc1 [duvelisib]
In short: as §1

[16] = compound: Cc1cc(Nc2cc(CN3CCOCC3)c3nc(C)c(Cc4ccc(Cl)cc4F)n3n2)n[nH]1 [gandotinib]
In short: as §1

[17] = compound: Cc1cc(Nc2cc(N3CCN(C)CC3)nc(Sc3ccc(NC(=O)C4CC4)cc3)n2)n[nH]1 [tozasertib]
In short: as §1

[18] = compound: Cc1cc(SCc2sc(-c3ccc(C(F)(F)F)cc3)nc2C)ccc1OCC(=O)O
In short: as §1

[19] = compound: Cc1ccc(-n2nc(C(C)(C)C)cc2NC(=O)Nc2ccc(OCCN3CCOCC3)c3ccccc23)cc1 [doramapimod]
In short: as §1

[20] = compound: Cc1ccc(C(=O)N(CCCN)[C@@H](c2nc3cc(Cl)ccc3c(=O)n2Cc2ccccc2)C(C)C)cc1 [ispinesib]
In short: as §1

Sequence of UniProt O75717 (O75717 whole entry, looked up): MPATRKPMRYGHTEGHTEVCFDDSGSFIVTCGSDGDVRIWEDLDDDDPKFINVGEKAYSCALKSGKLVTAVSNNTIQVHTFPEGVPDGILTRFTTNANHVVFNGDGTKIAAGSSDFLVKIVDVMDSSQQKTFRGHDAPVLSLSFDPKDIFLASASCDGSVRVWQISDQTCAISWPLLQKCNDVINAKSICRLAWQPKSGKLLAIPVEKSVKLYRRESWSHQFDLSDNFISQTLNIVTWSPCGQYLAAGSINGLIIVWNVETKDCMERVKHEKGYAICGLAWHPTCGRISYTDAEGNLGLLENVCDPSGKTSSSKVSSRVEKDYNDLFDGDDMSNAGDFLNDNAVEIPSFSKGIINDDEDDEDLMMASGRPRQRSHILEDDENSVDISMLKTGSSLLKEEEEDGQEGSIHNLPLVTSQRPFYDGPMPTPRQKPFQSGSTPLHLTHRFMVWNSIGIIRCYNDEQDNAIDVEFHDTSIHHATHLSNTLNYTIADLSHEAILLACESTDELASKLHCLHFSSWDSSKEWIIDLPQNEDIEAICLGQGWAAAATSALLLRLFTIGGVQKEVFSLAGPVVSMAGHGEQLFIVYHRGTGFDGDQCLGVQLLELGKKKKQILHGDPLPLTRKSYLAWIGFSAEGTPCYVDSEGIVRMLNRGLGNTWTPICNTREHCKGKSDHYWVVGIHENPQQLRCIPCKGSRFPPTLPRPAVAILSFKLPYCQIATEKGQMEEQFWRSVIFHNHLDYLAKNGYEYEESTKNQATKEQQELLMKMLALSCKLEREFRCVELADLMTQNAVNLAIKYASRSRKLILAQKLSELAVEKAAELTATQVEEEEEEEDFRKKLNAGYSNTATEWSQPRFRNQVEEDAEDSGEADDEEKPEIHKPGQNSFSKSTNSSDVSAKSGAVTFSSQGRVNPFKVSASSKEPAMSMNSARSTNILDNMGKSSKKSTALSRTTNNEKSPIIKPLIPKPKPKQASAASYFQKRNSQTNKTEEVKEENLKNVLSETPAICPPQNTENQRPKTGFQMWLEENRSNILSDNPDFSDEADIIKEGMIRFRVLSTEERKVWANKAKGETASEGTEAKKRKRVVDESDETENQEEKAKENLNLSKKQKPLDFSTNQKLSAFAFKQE
Sequence of UniProt Q14139 (Q14139 whole entry, looked up): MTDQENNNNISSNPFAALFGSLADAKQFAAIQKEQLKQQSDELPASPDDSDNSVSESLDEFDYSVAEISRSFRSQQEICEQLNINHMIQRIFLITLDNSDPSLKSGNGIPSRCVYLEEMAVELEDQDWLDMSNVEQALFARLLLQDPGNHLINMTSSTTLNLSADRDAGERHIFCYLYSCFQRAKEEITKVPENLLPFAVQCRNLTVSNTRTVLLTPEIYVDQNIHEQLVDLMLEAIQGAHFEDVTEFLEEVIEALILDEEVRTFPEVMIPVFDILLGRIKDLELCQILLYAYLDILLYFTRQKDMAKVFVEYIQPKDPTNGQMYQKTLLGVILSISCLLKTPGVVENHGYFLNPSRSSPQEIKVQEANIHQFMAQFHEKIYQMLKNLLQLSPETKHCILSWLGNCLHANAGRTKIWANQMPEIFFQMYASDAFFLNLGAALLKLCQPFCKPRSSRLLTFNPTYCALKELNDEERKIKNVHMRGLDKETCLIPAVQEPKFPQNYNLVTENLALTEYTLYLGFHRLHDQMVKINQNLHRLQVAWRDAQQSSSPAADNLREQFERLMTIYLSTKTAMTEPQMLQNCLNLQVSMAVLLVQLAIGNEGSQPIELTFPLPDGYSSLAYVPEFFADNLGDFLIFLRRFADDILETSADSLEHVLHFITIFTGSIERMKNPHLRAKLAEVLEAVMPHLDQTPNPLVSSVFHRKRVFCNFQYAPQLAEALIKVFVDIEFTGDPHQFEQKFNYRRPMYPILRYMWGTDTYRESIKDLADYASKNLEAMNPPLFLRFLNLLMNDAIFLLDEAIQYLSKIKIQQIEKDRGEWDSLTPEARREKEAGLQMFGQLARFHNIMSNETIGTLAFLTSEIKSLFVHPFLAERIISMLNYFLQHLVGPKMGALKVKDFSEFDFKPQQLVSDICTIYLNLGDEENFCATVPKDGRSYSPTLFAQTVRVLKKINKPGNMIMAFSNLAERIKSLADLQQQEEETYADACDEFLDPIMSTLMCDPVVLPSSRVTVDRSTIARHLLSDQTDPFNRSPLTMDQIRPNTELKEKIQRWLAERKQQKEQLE
Sequence of UniProt Q8NDZ6 (Q8NDZ6 whole entry, looked up): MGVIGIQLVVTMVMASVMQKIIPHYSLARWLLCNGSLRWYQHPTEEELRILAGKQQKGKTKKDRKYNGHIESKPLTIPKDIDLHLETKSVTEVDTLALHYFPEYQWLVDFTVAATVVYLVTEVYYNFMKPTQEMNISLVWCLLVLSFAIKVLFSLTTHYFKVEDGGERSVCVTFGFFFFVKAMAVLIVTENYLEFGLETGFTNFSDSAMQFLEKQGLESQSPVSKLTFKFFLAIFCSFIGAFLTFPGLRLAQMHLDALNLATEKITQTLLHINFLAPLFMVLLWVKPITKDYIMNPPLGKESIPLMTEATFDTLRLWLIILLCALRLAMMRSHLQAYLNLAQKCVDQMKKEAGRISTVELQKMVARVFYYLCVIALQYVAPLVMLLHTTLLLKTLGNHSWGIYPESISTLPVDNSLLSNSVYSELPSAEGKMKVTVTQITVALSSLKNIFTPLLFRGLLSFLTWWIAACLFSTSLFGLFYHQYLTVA
Sequence of UniProt O43379 (O43379 whole entry, looked up): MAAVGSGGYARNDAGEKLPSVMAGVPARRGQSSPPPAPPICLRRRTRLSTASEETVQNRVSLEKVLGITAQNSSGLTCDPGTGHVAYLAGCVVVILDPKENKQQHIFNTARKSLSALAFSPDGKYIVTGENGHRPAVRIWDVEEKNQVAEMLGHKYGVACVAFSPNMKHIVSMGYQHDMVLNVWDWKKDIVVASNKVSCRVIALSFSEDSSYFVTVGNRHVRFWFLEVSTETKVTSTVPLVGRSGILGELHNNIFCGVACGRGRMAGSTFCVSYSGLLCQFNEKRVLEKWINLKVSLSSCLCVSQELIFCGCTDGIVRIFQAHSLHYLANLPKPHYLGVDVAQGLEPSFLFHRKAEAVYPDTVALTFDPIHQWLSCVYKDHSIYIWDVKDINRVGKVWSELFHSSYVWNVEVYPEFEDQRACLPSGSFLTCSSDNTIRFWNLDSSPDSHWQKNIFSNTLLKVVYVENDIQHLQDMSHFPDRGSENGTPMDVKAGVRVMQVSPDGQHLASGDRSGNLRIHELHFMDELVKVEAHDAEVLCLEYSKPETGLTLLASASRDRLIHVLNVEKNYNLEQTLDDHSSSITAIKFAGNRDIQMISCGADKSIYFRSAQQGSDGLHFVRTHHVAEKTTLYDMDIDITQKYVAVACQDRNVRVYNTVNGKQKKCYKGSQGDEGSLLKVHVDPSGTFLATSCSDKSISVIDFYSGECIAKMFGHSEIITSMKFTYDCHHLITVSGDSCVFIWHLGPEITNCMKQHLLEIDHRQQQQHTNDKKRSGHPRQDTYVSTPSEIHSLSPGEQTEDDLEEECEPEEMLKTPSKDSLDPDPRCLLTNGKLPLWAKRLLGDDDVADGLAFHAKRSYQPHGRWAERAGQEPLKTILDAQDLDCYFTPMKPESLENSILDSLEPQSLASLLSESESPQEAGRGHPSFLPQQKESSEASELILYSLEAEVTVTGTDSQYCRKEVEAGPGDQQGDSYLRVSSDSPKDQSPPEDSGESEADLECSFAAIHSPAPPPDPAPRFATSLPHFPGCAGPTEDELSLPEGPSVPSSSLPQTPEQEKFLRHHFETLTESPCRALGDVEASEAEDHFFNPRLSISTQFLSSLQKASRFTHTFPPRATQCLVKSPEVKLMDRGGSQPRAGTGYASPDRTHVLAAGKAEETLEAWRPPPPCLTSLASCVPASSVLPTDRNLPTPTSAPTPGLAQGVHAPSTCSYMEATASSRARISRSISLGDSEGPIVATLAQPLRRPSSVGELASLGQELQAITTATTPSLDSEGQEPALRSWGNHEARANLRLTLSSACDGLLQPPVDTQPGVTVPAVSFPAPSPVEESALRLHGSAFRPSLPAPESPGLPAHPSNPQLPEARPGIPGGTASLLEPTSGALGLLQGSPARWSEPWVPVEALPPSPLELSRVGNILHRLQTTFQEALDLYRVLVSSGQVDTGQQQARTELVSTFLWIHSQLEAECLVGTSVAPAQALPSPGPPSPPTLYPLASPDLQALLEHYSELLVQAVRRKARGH
Sequence of UniProt P51809 (P51809 whole entry, looked up): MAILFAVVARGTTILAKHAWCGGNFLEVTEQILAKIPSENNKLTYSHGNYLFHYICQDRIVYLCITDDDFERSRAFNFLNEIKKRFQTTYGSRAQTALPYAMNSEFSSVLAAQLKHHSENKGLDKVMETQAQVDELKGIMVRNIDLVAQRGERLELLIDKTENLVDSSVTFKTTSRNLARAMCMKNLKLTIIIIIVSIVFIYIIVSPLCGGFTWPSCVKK
Sequence of UniProt Q99816 (Q99816 whole entry, looked up): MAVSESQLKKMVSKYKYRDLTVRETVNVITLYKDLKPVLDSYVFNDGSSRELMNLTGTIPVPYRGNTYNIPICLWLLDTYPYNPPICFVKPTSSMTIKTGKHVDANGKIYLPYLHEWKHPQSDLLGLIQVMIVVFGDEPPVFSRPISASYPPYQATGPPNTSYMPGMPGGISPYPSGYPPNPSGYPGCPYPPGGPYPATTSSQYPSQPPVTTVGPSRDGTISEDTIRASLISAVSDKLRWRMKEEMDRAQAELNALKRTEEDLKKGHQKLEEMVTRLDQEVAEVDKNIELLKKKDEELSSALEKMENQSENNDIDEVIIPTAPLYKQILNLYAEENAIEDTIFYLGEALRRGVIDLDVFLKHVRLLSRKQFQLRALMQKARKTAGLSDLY
Sequence of UniProt Q9UBK9 (Q9UBK9 whole entry, looked up): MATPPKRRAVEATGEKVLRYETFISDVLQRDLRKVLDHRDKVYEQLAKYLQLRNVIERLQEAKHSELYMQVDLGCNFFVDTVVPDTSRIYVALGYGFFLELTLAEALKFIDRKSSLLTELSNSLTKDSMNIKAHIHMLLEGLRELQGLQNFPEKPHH

Row | Target | log2 fold change [1] | log2 fold change [2] | log2 fold change [3] | log2 fold change [4] | log2 fold change [5] | log2 fold change [6] | log2 fold change [7] | log2 fold change [8] | log2 fold change [9] | log2 fold change [10] | log2 fold change [11] | log2 fold change [12] | log2 fold change [13] | log2 fold change [14] | log2 fold change [15] | log2 fold change [16] | log2 fold change [17] | log2 fold change [18] | log2 fold change [19] | log2 fold change [20]
1 | TSG101 (UniProt Q99816) | 0 | -0.07 | 0.029 | -0.031 | -0.049 | 0.007 | 0.011 | 0.016 | -0.013 | 0.025 | 0.035 | -0.094 | 0.082 | -0.054 | 0.019 | -0.024 | 0.032 | 0.018 | 0.009 | -0.037
2 | VRK2 (UniProt Q86Y07) | -0.009 | 0.075 | 0 | -0.066 | 0.042 | 0.003 | 0.018 | -0.027 | -0.003 | -0.06 | 0.048 | -0.16 | 0.015 | 0.472 (active) | -0.01 | -0.08 | -0.057 | 0.012 | 0.026 | -0.115
3 | WDHD1 (UniProt O75717) | 0.013 | -0.003 | 0.031 | 0.005 | 0.036 | 0.011 | 0.013 | -0.012 | 0.006 | -0.015 | 0.038 | 0.021 | 0.098 | -0.025 | 0.109 | -0.029 | 0.09 | 0.109 | -0.093 | 0.042
4 | TXNIP (UniProt Q9H3M7) | -0.013 | -0.148 | 0.172 | 0.035 | -0.198 | -0.074 | 0.002 | -0.119 | 0.228 | 0.142 | 0.05 | -0.36 | -0.103 | -0.188 | 0.03 | -0.068 | -0.06 | 0.01 | 0.113 | -0.087
5 | WDR62 isoform 4 (UniProt O43379) | -0.036 | 0.016 | 0.028 | 0.02 | -0.024 | -0.026 | 0.049 | 0.046 | 0.054 | 0.015 | 0.064 | -0.137 | 0.07 | -0.064 | 0.011 | -0.204 (active) | -0.068 | -0.016 | -0.057 | -0.02
6 | UBC (UniProt P0CG48) | -0.064 | 0.09 | 0.048 | 0 | -0.002 | 0.06 | 0.038 | 0.018 | -0.101 | 0.008 | -0.003 | 0.208 | 0.05 | 0.064 | 0.075 | 0.014 | 0.009 | -0.009 | 0.035 | 0.091
7 | VAMP7 (UniProt P51809) | 0.035 | -0.095 | -0.005 | -0.111 | -0.072 | 0.099 | 0.033 | 0.012 | -0.005 | -0.001 | 0.021 | -0.299 (active) | 0.005 | -0.046 | -0.005 | -0.026 | 0.005 | -0.011 | -0.007 | -0.275 (active)
8 | XPO5 (UniProt Q9HAV4) | 0.019 | -0.122 | 0.023 | -0.055 | -0.008 | -0.068 | -0.008 | -0.052 | -0.004 | -0.034 | -0.008 | -0.052 | 0.021 | -0.026 | 0.007 | -0.192 | 0.03 | 0.064 | -0.043 | -0.079
9 | UBE4A isoform 2 (UniProt Q14139) | 0.037 | -0.023 | -0.003 | 0.008 | -0.003 | -0.024 | -0.056 | -0.073 | 0.022 | 0.016 | 0.036 | -0.275 | 0.069 | 0.29 (active) | 0.006 | -0.076 | 0.037 | 0.117 | -0.023 | -0.172
10 | WDR11 (UniProt Q9BZH6) | -0.069 | 0.027 | -0.058 | -0.124 | -0.062 | 0.104 | -0.016 | 0.094 | -0.094 | 0.094 | -0.064 | -0.007 | 0.111 | 0.059 | 0.029 | -0.291 | -0.049 | -0.051 | 0.056 | -0.133
11 | TMEM214 (UniProt Q6NUQ4) | -0.003 | 0.185 | -0.013 | -0.045 | -0.041 | 0.282 (active) | -0.012 | -0.111 | 0.046 | -0.055 | -0.018 | 0.123 | -0.043 | 0.067 | 0.011 | -0.079 | 0.028 | 0.048 | -0.013 | 0.072
12 | TNFRSF10A (UniProt O00220) | -0.046 | 0.028 | -0.035 | 0.058 | -0.021 | 0.024 | -0.012 | -0.002 | -0.073 | 0.304 (active) | -0.008 | 0.037 | 0.047 | -0.073 | 0 | 0.019 | -0.024 | -0.019 | -0.023 | -0.075
13 | VPS52 (UniProt Q8N1B4) | -0.003 | 0.017 | 0.044 | 0.088 | -0.069 | 0.058 | 0.014 | -0.022 | -0.043 | -0.02 | -0.001 | -0.102 | -0.031 | 0.058 | 0.033 | -0.122 | 0.022 | -0.013 | 0.008 | -0.068
14 | UXT isoform 2 (UniProt Q9UBK9) | 0.473 (active) | 0.001 | -0.067 | 0.026 | -0.016 | 0.033 | 0.049 | -0.025 | 0.077 | 0.25 | 0.063 | 0.056 | 0.184 | 0.006 | 0.017 | 0.255 | 0.021 | -0.034 | 0.017 | -0.035
15 | TMEM161B (UniProt Q8NDZ6) | -0.055 | -0.008 | -0.035 | -0.16 | 0.006 | 0.013 | 0.087 | -0.015 | -0.056 | 0.097 | 0.026 | -0.096 | 0.004 | 0.002 | 0.128 | -0.156 | 0.063 | 0.11 | -0.024 | -0.055
16 | VTI1B (UniProt Q9UEU0) | -0.089 | -0.027 | -0.063 | -0.026 | 0.046 | 0 | -0.023 | 0.137 | 0.002 | 0.061 | 0.022 | -0.089 | 0.025 | 0.032 | -0.045 | 0.039 | 0.005 | -0.077 | 0.084 | -0.41 (active)
